# Data taken from PubChem BioAssay (Tox21).
# Values joined by “and” are separate entries in the source; they are usually repeats but may differ in a detail not shown here. Equal entries are not always repeated. Records with an inconclusive call do not appear. Active and inactive are the calls of the source. Unless noted, the call rests on the fitted dose curve; in most records, active means well fitted curve in the direction sought with a large enough effect in the repeat runs; inconclusive means weak or mixed curves; inactive means no such curve, though single readings can be large; an effect the other way counts as inactive or inconclusive.
# Tests used:
# [1] = qHTS assay to identify small molecule agonists of the peroxisome proliferator-activated receptor delta (PPARd) signaling pathway - cell viability counter screen (AID 743211); further: potency means the concentration at half of the fitted maximal effect; nearly all actives have a fitted effect of over 55% in size
# Method in brief: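 Counter screen for cytotoxicity run in parallel with the PPARd reporter screen. Beta-lactamase reporter HEK293H cells exposed to compounds 17 h; ATP-based CellTiter-Glo luminescence quantified viability.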
# [2] = target: Bile acid receptor (Homo sapiens) (UniProt Q96RI1); experiment: qHTS assay to identify small molecule antagonists of the farnesoid-X-receptor (FXR) signaling pathway (AID 743217; active means well fitted inhibition curve with a large enough effect in the signal ratio in the repeat runs, not every such curve was filed as active; the % refers to the signal ratio; further: potency means the concentration at half of the fitted maximal effect)
# Method in brief: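 Beta-lactamase reporter under UAS control in HEK 293T cells; compound exposure 16 h at 37 °C in the presence of chenodeoxycholic acid (50 uM final); signal from B/G FRET substrate after 2 h at room temperature.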
# [3] = qHTS assay to identify small molecule agonists of the farnesoid-X-receptor (FXR) signaling pathway - cell viability counter screen (AID 743218); further: nearly all actives have a fitted effect of over 45% in size; further: potency means the concentration at half of the fitted maximal effect
# Method in brief: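 In GeneBLAzer FXR-UAS-bla HEK 293T cells, compounds act for 16 h at 37 C. Cell viability is then scored in the reporter wells by CellTiter-Glo, 30 min at RT, luminescence.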
# [4] = target: Bile acid receptor (Homo sapiens) (UniProt Q96RI1); experiment: qHTS assay to identify small molecule agonists of the farnesoid-X-receptor (FXR) signaling pathway (AID 743220; active means well fitted activation curve with a large enough effect in the signal ratio in the repeat runs, not every such curve was filed as active; the % refers to the signal ratio)
# Method in brief: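 Beta-lactamase reporter under UAS control in GeneBLAzer FXR HEK 293T cells (5000/well) measured with LiveBLAzer FRET substrate after 2 h at room temperature. Compound exposure lasted 16 h at 37C.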
# [5] = target: Vitamin D3 receptor (Homo sapiens) (UniProt P11473); experiment: qHTS assay to identify small molecule agonists of the vitamin D receptor (VDR) signaling pathway (AID 743222; calls by dose curve)
# Method in brief: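 Agonist activity measured in VDR-bla reporter cells. Exposure 16 h, 37C, 5% CO2; detection by B/G FRET substrate, 2 h RT.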
# [6] = target: Vitamin D3 receptor (Homo sapiens) (UniProt P11473); experiment: qHTS assay to identify small molecule antagonists of the vitamin D receptor (VDR) signaling pathway (AID 743223; active means well fitted inhibition curve with a large enough effect in the signal ratio in the repeat runs, not every such curve was filed as active; the % refers to the signal ratio; further: potency means the concentration at half of the fitted maximal effect)
# Method in brief: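 Cells carrying a VDR-driven beta-lactamase reporter (VDR-bla) were co-treated with compound and 3 nM final 1alpha,25-dihydroxyvitamin D3 for 16 h at 37C; reporter activity was measured as FRET substrate fluorescence after 2 h at room temperature.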
# [7] = qHTS assay to identify small molecule agonists of the vitamin D receptor (VDR) signaling pathway - cell viability counter screen (AID 743224); further: nearly all actives have a fitted effect of over 50% in size; further: potency means the concentration at half of the fitted maximal effect
# Method in brief: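 VDR-bla cell line, quantitative HTS format; 16 h compound incubation (37C, 5% CO2); ATP-based CellTiter-Glo luminescence measured in the reporter assay wells.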
# [8] = qHTS assay to identify small molecule antagonists of the vitamin D receptor (VDR) signaling pathway - cell viability counter screen (AID 743225); further: nearly all actives have a fitted effect of over 50% in size; further: potency means the concentration at half of the fitted maximal effect
# Method in brief: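 HEK293T VDR-bla; cpd + 1a,25-(OH)2D3 3 nM final, 16 h 37C/5% CO2; B/G FRET substrate 2 h RT; then CellTiter-Glo 30 min RT, luminescence.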
# [9] = qHTS assay to identify small molecule agonists of the NFkB signaling pathway - cell viability counter screen (AID 1159515; calls by dose curve; further: nearly all actives have a fitted effect of over 55% in size; further: potency means the concentration at half of the fitted maximal effect)
# Method in brief: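 Viability in NFkB-bla ME-180 cells was measured by CellTiter-Glo luminescence, 30 min room temperature, in wells already treated 5 hr with compounds and read for reporter FRET.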
# [10] = target: Nuclear receptor ROR-gamma (Homo sapiens) (UniProt P51449); experiment: qHTS assay to identify small molecule antagonists of the retinoid-related orphan receptor gamma (ROR-gamma) signaling pathway (AID 1159521; further: potency means the concentration at half of the fitted maximal effect; nearly all actives have a fitted effect of over 50% in size)
# Method in brief: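 Cells were plated, rested 4 h at 37 C, exposed to compounds for 2 h, then given 1 uM final doxycycline hyclate to induce RORγ expression. After 16 h, ONE-Glo luminescence from the ROR response element reporter was measured.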
# [11] = qHTS assay to identify small molecule agonists of the AP-1 signaling pathway - cell viability counter screen (AID 1159525; calls by dose curve; further: nearly all actives have a fitted effect of over 55% in size; further: potency means the concentration at half of the fitted maximal effect)
# Method in brief: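 AP-1-bla ME-180 cells in Opti-MEM with 0.5% dialyzed FBS, compound exposure 5 h at 37 C in 15-point titration. Viability read in the same wells as ATP content by CellTiter-Glo luminescence, normalised to tetra-n-octylammonium bromide and DMSO controls.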
# [12] = qHTS assay to identify small molecule antagonists of the farnesoid-X-receptor (FXR) signaling pathway - cell viability counter screen (AID 743221; active means well fitted cell-killing curve with a large enough effect in the repeat runs, not every such curve was filed as active; further: nearly all actives have a fitted effect of over 50% in size; further: potency means the concentration at half of the fitted maximal effect)
# Method in brief: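 Multiplexed counter screen: viability of FXR-bla HEK 293T cells under agonist stimulation by chenodeoxycholic acid (50 uM, final) and test compound for 16 h at 37 C, measured by CellTiter-Glo luminescence in the reporter wells.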
# [13] = qHTS assay to identify small molecule agonists of the endoplasmic reticulum stress response signaling pathway - cell viability counter screen (AID 1159517; calls by dose curve; further: nearly all actives have a fitted effect of over 50% in size; further: potency means the concentration at half of the fitted maximal effect)
# Method in brief: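 ESRE-bla HeLa cells, 1,500 per well, seeded overnight then treated with compounds for 5 hr at 37 C. After the beta-lactamase read, viability in the same wells is measured by CellTiter-Glo luminescence after 30 min at room temperature.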
# [14] = qHTS assay to identify small molecule antagonists of the retinoid-related orphan receptor gamma (ROR-gamma) signaling pathway - cell viability counter screen (AID 1159520)
# Method in brief: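 Tet-on ROR gamma CHO cells were given compounds for 2 hr, then doxycycline hyclate at 1 uM final, and incubated 16 hr at 37 C. Viability was measured as ATP content by CellTiter-Glo luminescence.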
# [15] = target: Peroxisome proliferator-activated receptor delta (Homo sapiens) (UniProt Q03181); experiment: qHTS assay to identify small molecule antagonists of the peroxisome proliferator-activated receptor delta (PPARd) signaling pathway (AID 743215; active means well fitted inhibition curve with a large enough effect in the signal ratio in the repeat runs, not every such curve was filed as active; the % refers to the signal ratio;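 further: cells stimulated with agonist L165041 at 300 nM final during compound exposure; series mostly up to about 62 µM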)
# Method in brief: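 Antagonist-mode beta-lactamase reporter screen: HEK293H cells with UAS-bla under PPARd control, stimulated by 300 nM L165041 (final) alongside test compound for 17 h at 37 C, then FRET fluorescence after 2 h substrate incubation.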
# [16] = qHTS assay to identify small molecule agonists of the AP-1 signaling pathway (AID 1159526; calls by dose curve; further: potency means the concentration at half of the fitted maximal effect)
# [17] = qHTS assay to identify small molecule antagonists of the peroxisome proliferator-activated receptor delta (PPARd) signaling pathway - cell viability counter screen (AID 743213)
# Method in brief: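 Same-well viability: cells pre-incubated 5 h, dosed with compound plus 300 nM L165041, kept 17 h at 37 C, FRET substrate 2 h RT, then CellTiter-Glo 30 min RT and luminescence.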
# Chain of Vitamin D3 receptor (Homo sapiens) (P11473 whole entry, looked up): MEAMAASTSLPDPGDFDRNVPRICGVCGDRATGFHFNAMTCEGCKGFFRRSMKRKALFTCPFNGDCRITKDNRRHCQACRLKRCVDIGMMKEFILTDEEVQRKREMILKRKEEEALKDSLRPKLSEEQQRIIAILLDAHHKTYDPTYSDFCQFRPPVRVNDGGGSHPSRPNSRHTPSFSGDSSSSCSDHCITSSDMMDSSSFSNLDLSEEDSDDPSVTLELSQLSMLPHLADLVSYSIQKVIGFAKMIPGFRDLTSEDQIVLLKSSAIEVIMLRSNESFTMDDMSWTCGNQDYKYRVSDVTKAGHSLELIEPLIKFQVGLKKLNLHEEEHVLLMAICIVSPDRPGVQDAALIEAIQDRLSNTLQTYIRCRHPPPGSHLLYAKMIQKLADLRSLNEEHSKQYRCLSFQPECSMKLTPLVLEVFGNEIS
# Chain of Bile acid receptor (Homo sapiens) (Q96RI1 whole entry, looked up): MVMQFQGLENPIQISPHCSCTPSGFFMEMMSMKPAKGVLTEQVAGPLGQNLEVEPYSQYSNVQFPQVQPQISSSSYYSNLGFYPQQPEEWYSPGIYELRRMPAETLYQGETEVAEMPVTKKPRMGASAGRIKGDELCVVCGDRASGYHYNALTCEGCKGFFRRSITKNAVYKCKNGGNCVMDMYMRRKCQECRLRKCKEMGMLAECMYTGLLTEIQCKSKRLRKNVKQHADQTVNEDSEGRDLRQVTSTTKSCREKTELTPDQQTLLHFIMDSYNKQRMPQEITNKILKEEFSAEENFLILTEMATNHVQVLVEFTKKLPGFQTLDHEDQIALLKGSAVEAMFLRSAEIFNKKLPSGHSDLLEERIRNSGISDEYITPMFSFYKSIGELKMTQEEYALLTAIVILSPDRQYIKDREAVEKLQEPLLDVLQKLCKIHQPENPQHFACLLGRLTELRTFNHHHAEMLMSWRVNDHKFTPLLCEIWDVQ
# Chain of Peroxisome proliferator-activated receptor delta (Homo sapiens) (Q03181 whole entry, looked up): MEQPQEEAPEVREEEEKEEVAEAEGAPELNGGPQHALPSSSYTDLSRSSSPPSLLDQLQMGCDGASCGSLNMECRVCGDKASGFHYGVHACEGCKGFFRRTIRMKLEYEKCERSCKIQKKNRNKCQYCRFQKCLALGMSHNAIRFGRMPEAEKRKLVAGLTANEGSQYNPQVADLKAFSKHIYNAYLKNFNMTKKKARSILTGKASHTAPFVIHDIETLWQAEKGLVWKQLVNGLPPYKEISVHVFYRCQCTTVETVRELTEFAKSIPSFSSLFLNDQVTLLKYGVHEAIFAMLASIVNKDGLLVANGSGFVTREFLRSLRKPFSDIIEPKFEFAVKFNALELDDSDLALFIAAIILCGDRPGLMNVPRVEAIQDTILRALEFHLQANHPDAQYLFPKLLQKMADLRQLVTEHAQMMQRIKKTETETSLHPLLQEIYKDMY
Compound,Potency [1],Potency [2],Potency [3],Potency [4],Potency [5],Potency [6],Potency [7],Potency [8],Potency [9],Potency [10],Potency [11],Potency [12],Potency [13],Potency [14],Potency [15],Potency [16],Potency [17]
CCN(CC)CCOc1ccc(/C(=C(\Cl)c2ccccc2)c2ccccc2)cc1,35.4 µM (active) and 29.8 µM (active),inactive,35.4 µM (active) and 26.6 µM (active),inactive,inactive,31.6 µM (active),19.9 µM (active) and 26.6 µM (active),22.3 µM (active) and 21.3 µM (active),44.6 µM (active) and 23.9 µM (active),19.7 µM (active) and 26.6 µM (active),17.7 µM (active),–,–,–,–,–,–
CCCCCCCCCCCCc1ccccc1O,13.6 µM (active) and 34.7 µM (active),49 µM (active),17.2 µM (active) and 30.9 µM (active),–,–,15.3 µM (active) and 19.5 µM (active),10.8 µM (active) and 19.5 µM (active),17.2 µM (active) and 21.9 µM (active),19.2 µM (active) and 21.9 µM (active),67.7 µM (active) and 24.3 µM (active),13.6 µM (active) and 17.4 µM (active),43.1 µM (active) and 43.6 µM (active),17.2 µM (active) and 24.5 µM (active),60.3 µM (active) and 27.3 µM (active),–,–,–
CC[C@]1(O)C[C@@H]2CN(CCc3c([nH]c4ccccc34)[C@@](C(=O)OC)(c3cc4c(cc3OC)N(C)[C@H]3[C@@](O)(C(=O)OC)[C@H](OC(C)=O)[C@]5(CC)C=CCN6CC[C@]43[C@@H]65)C2)C1,–,–,inactive,–,inactive,inactive,inactive,inactive,inactive,596 nM (active) and 8.41 µM (active),inactive,inactive,inactive,–,inactive,0.268 µM (active),–
CN(C)c1ccc(C(=C2C=CC(=[N+](C)C)C=C2)c2ccccc2)cc1,–,–,437 nM (active) and 2.37 µM (active),–,–,–,219 nM (active) and 2.11 µM (active),490 nM (active) and 3.38 µM (active),3.09 µM (active) and 10.7 µM (active),–,13.8 µM (active) and 23.9 µM (active) and 10.7 µM (active),617 nM (active) and 1.5 µM (active),27.5 µM (active),–,–,0.848 µM (active),490 nM (active) and 3.35 µM (active)
